{"source": "the OligoGym collection", "data": [{"molecular_target": "CPNE5", "experiment": "pooled miR-30 sensor sort-seq; sequence = guide strand", "settings": "shRNA", "values": [{"sequence": "TTGGTCTGCGCCATGTCCGAGA", "sensor-assay potency score (higher = more potent)": -1.04}, {"sequence": "TAACTGGTGGTGAACTCCCCAA", "sensor-assay potency score (higher = more potent)": -0.885}, {"sequence": "TTGGTCAGGGATCTCTGCCAGC", "sensor-assay potency score (higher = more potent)": -1.14}, {"sequence": "TAGTGCTGGATGATCTCTCCGA", "sensor-assay potency score (higher = more potent)": 0.148}, {"sequence": "TAATCCACAATGAACTTGCGCA", "sensor-assay potency score (higher = more potent)": -0.151}, {"sequence": "TTGCATCGTACTGAGTTCGAGA", "sensor-assay potency score (higher = more potent)": -0.62}, {"sequence": "TTGTCCAGGAGGTTCCTGCAGG", "sensor-assay potency score (higher = more potent)": -0.916}, {"sequence": "TTCTTCATTTTCTTTTTCGGGT", "sensor-assay potency score (higher = more potent)": -0.414}]}, {"molecular_target": "CRB1", "experiment": "pooled miR-30 sensor sort-seq; sequence = guide strand", "settings": "shRNA", "values": [{"sequence": "TTGGCTTTCACACCAATCCTTT", "sensor-assay potency score (higher = more potent)": -1.07}, {"sequence": "TTTGAGAAATTGCTCTTCCTGA", "sensor-assay potency score (higher = more potent)": -0.258}, {"sequence": "TTTATATTGTCAATAGCTCTGT", "sensor-assay potency score (higher = more potent)": 0.0403}, {"sequence": "TTACATCTTGGATACAGCCTTT", "sensor-assay potency score (higher = more potent)": -0.193}, {"sequence": "TTGAAGAACATTCATTGACGTC", "sensor-assay potency score (higher = more potent)": -0.696}, {"sequence": "TTATATTGTCAATAGCTCTGTC", "sensor-assay potency score (higher = more potent)": 0.532}, {"sequence": "TTCATTGACGTCTTCTTCGCAG", "sensor-assay potency score (higher = more potent)": 0.387}, {"sequence": "TGTCTGAACAAGAACAATCATT", "sensor-assay potency score (higher = more potent)": -1.04}, {"sequence": "TTGAGGTCGATCTCACACTGGG", "sensor-assay potency score (higher = more potent)": -0.294}, {"sequence": "ATAAATATCTGTATTATCCTTC", "sensor-assay potency score (higher = more potent)": 0.756}, {"sequence": "TATTATTACATTTGCATCCCTT", "sensor-assay potency score (higher = more potent)": -0.226}, {"sequence": "TTCAAATCCTTGAAGCACCGGC", "sensor-assay potency score (higher = more potent)": 0.589}]}, {"molecular_target": "CRB3", "experiment": "pooled miR-30 sensor sort-seq; sequence = guide strand", "settings": "shRNA", "values": [{"sequence": "TCCGTCTGCCGCTTCTCCCGAA", "sensor-assay potency score (higher = more potent)": -1.23}, {"sequence": "TTCTCATTTGCAGAAGTGGTCT", "sensor-assay potency score (higher = more potent)": -0.965}, {"sequence": "AAGACCACGATGATAGCAGTGA", "sensor-assay potency score (higher = more potent)": -0.0143}, {"sequence": "TTGCAGAAGTGGTCTGTATTTG", "sensor-assay potency score (higher = more potent)": -1.49}, {"sequence": "TGGACGCAGGTTGCCATCGGAG", "sensor-assay potency score (higher = more potent)": -1.88}, {"sequence": "TATTCTCATTTGCAGAAGTGGT", "sensor-assay potency score (higher = more potent)": -1.61}, {"sequence": "TGGGAGAACTGCTCCTCGCTAC", "sensor-assay potency score (higher = more potent)": -1.03}, {"sequence": "TTTGAAGTACCTTCTTCCCTGC", "sensor-assay potency score (higher = more potent)": 0.11}, {"sequence": "ATAGCAGTGATGGCTTCTGGAC", "sensor-assay potency score (higher = more potent)": -1.45}, {"sequence": "ATGAAGGCAAAACAGTGCTATT", "sensor-assay potency score (higher = more potent)": -1.64}, {"sequence": "TGCTCCTCGCTACTGGGCCGGT", "sensor-assay potency score (higher = more potent)": -1.75}, {"sequence": "TTGCCATCGGAGCTGGAGCTGG", "sensor-assay potency score (higher = more potent)": -1.68}]}, {"molecular_target": "CREB5", "experiment": "pooled miR-30 sensor sort-seq; sequence = guide strand", "settings": "shRNA", "values": [{"sequence": "TTTAATGACAAACTCAACTTAC", "sensor-assay potency score (higher = more potent)": -0.383}, {"sequence": "TTATGTGTTAACAACAACTGTT", "sensor-assay potency score (higher = more potent)": -0.0254}, {"sequence": "TTAGATATCCTTGTGATTCTTT", "sensor-assay potency score (higher = more potent)": 0.29}, {"sequence": "TTGAACAATGTAATCTGTGTAG", "sensor-assay potency score (higher = more potent)": -0.458}, {"sequence": "TTTAAAAACAAGTAGATCCTAC", "sensor-assay potency score (higher = more potent)": 0.376}, {"sequence": "TTAACAGGCAACAACCACCAGA", "sensor-assay potency score (higher = more potent)": -0.508}, {"sequence": "TTGAACTGAGCTATTTTTCTGG", "sensor-assay potency score (higher = more potent)": 0.269}, {"sequence": "TATGTGTTAACAACAACTGTTT", "sensor-assay potency score (higher = more potent)": -0.672}]}]}
